Laboratory results taken from PubChem BioAssay AID2288 (National Center for Advancing Translational Sciences (NCATS), 2010).
The campaign covered roughly 340,000 compounds. Fewer than 10 were called active. Roughly 2% stayed inconclusive and do not appear here. Calls come from the whole dose curve; as a rule, active = well fitted curve in the direction sought with a large enough effect; inconclusive = small, poorly fitted or top-dose-only effect, or another doubt; inactive = no such curve, though single readings can be large or run the other way. Only a sample is shown.

Assay: qHTS Assay for Modulators of miRNAs and/orActivators of miR-21;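 note: % of control where 0% means no effect; miR-21 action dims this reporter so a rising signal means less miR-21 action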
Settings: HeLa miR-21 FLuc reporter, luciferase, 48 h; series mostly up to 38.3 µM; activity change, positive = activation: at the top concentration
Excerpt: MLSCN Grant: 1 R21 NS059478-01 Assay Provider: Qihong Huang, The Wistar Institute NCGC Assay Overview: MicroRNAs (miRNAs) are endogenously encoded small (~20-25 nucleotides), nonprotein-coding RNAs that are involved in post-transcriptional repression of target messenger RNAs (mRNAs) (Le and Hannon, 2004). Estimated to be involved in the regulation of 30% of all protein-coding mRNAs (Filipowicz et al., 2008), miRNAs play a significant role in many biological processes including cellular differentiation and tissue development (Ghildiyal and Zamore, 2009).
NCGC Assay Protocol Summary: Reagents: HeLa cells stably expressing firefly luciferase (FLuc) under the control of a CMV promoter (upstream) and a miR-21 binding sequence directly downstream of the gene. These cells endogenously express miR-21. Control compounds used were compound C3 (provided by collaborator), N6-phenyladenosine (MP Biomedicals, 0215379625), and DMSO. Assay Summary: 6uL of HeLa miR-21-FLuc cells in assay buffer (DMEM, Invitrogen #21063-029; 10% FBS, HyClone #SH30071.03) were dispensed at 2000cells/well (3.3 x 10^5 cells/mL) into Greiner solid-white TC-treated 1536-well plates using a Multidrop Combi (Thermo Fisher Scientific). Plates were incubated for one hour at 37 degree Celsius, 95% humidity, 5% CO2. These assay plates were then treated with 23nL of compound or DMSO using a Kalypsys pin tool, which allows for delivery of a 24-point titration of each compound to the assay plate, with a final compound concentration ranging from approximately 40uM to 5pM. Assay plates were then incubated for 48 hours. After incubation, plates were allowed to come to RT for one hour prior to delivery of 3uL of 3X luciferase detection reagent. After a 15 minute incubation to allow for cell lysis, luciferase activity was measured using a ViewLux CCD imager (PerkinElmer), with an average exposure time of 2-12 seconds. Keywords: NIH Roadmap, MLPCN, MLSMR, qHTS, miR-21, microRNA, firefly luciferase, FLuc.

Activity change, positive = activation, inactive:
CCOc1ccc(CCNC(=O)c2ccc3c(c2)sc2nc(-c4ccc(F)cc4)cn23)cc1OCC 1.62%, Cc1cc(NC(=O)c2ccc(-c3ccc(Cl)cc3)o2)cc(-c2nc3ncccc3o2)c1O 2.05%, O=C(CSc1oc(-c2ccco2)nc1S(=O)(=O)c1ccccc1)c1ccc(Cl)cc1 8.21%, COc1cccc(CNC(=O)Cc2csc3nc(-c4ccccc4)cn23)c1 -0.468%, Cc1ccc(NC(=O)c2ccc(CN3CC(=O)N4CCCCC4C3=O)cc2)c(Cl)c1 (stereo unspecified) 1.68%, O=C(Cn1ncn2nc(-c3cccs3)cc2c1=O)NCc1cccc(Br)c1 -2.62%, Cc1ccc(C)c(OCC(=O)Nc2sc3c(c2C#N)CCCC3)c1C -1.24%, COc1cccc(N2CCN(S(=O)(=O)c3cc(Br)cc4c3N(C(=O)C3CC3)CC4)CC2)c1 -0.588%, CCNS(=O)(=O)c1cc(-c2nnc(Nc3cccc(C(F)(F)F)c3)c3ccccc23)ccc1C -0.871%, Cc1nn(-c2ccc(N3CCCCC3)nn2)c(C)c1CCC(=O)NCc1ccccc1F 18.3%, CCOc1ccc(N(CC)C(=O)c2cc3c(=O)oc4ccccc4c3s2)cc1 -10.1%, CCCN(CCC)S(=O)(=O)c1ccc(C(=O)Nc2sc3c(c2C(=O)OC)CCN(CC)C3)cc1 22.1%, COC(=O)c1ccccc1NC(=O)c1cc(-c2ccccc2O)no1 5.97%, COC(=O)CC1Oc2ccccc2-n2cc(-c3ccccc3)nc21 (stereo unspecified) 12.2%, CCc1cc2c(cc3c(=O)n(CC(=O)N4CCN(c5cc(Cl)ccc5C)CC4)ncn32)s1 0.215%, CCOC(=O)c1ccc(NC(=O)Cn2cc(S(=O)(=O)Cc3ccccc3F)c3ccccc32)cc1 -1.64%, CCOC(=O)c1cnc2c(C)cc(C)cc2c1Nc1ccc(N2CCOCC2)cc1 -4.37%, Cc1cccc(CNC(=O)c2cnc3sc(N4CCCCC4)nn3c2=O)c1 -1.19%, Cc1nn(-c2ccc(N3CCCCC3)nn2)c(C)c1CCC(=O)NCc1ccc(F)cc1 -12.7%, Cc1cccc(-n2ccnc2SCC(=O)Nc2cccc3ccccc23)c1C 5.86%, CCOc1ccc(C(=O)c2cn(Cc3ccccc3OC)c3ccc(F)cc3c2=O)cc1 1.46%, CCOC(=O)c1cccc(NC(=O)c2cc(CN3CCCC3)on2)c1 -64%, O=C(Nc1ccc2nc(SCCOc3ccccc3Cl)sc2c1)c1ccco1 9%, Cc1ccc2c(=O)cc(C(=O)Nc3sc4c(c3C(=O)NCc3cccnc3)CCCC4)oc2c1 1.15%, Cc1ccc(CN2C(=O)SC(Nc3ccccc3)C2=O)cc1 (stereo unspecified) 2.92%, O=C(CCS(=O)(=O)c1cc(Br)cc2c1N(C(=O)C1CC1)CC2)Nc1ccc(C(F)(F)F)cc1 -1.46%, O=S(=O)(c1ccc(C2CCCCC2)cc1)N1CCN(c2ccc(Cl)c(Cl)c2)CC1 -2.63%, O=C(NCCC1=CCCCC1)c1ccc2c(c1)N(Cc1ccccc1F)C(=O)c1ccccc1S2(=O)=O 5.95%, CN(C)S(=O)(=O)c1ccc(C(=O)N(Cc2cccnc2)c2nc3c(F)cc(F)cc3s2)cc1 -11.5%, CCNC(=O)Cn1nc(C)n2c(cc3c(OC)cccc32)c1=O -0.737%, CCn1cc(C(=O)N2CCN(c3cc(C)ccc3C)CC2)c(=O)c2cc(S(=O)(=O)N(C)C3CCCCC3)ccc21 0.0352%, CCC(=O)N1CCc2cc(CNC(=O)Nc3ccccc3Cl)ccc21 -28.9%, Cc1cc(C)c(NC(=O)c2cc3sc(Cl)cc3n2C)c(C)c1 0.326%, COc1ccc(C(F)(F)F)cc1NC(=O)c1sc2nc(-c3cccs3)ccc2c1N -11.7%, Cc1cc2n(n1)C(c1cc(C(C)(C)C)c(O)cc1O)Nc1ccccc1-2 (stereo unspecified) 10.5%, CCc1ccc(C2C(C(=O)Nc3ccccc3)=C(C)Nc3c(C(=O)Nc4ccc(C)cc4)cnn32)cc1 (stereo unspecified) 18.4%, Cc1ccc(C)c(N2C(=O)N(Cc3c(F)cccc3Cl)c3ccccc3S2(=O)=O)c1 19.2%, Clc1cccc(-n2ncc3c(NCCc4ccccc4)ncnc32)c1 -34%, CCOc1ccc(N2CC(C)Cn3c2nc2c3c(=O)n(Cc3c(F)cccc3Cl)c(=O)n2C)cc1 (stereo unspecified) -3.48%, CCc1cc2c(cc3c(=O)n(CC(=O)N4CCN(c5cc(Cl)ccc5C)CC4)nc(CC)n32)s1 -0.281%, COc1ccc(-n2ccnc(NCCc3ccc(Cl)cc3)c2=O)cc1OC 24.5%, O=C1CCCc2cc(S(=O)(=O)N3CCCC(C(=O)NCc4ccccc4)C3)ccc2N1 (stereo unspecified) 7.69%, CCOC(=O)c1c(NC(=O)c2cc(CC)on2)sc(C(C)=O)c1C -1.99%, CCOc1ccc(N(CC)C(=O)C2CCN(S(=O)(=O)c3cccc4nonc34)CC2)cc1 0.642%, COc1ccccc1C1C(C(=O)N2CCCCC2)=C(C)Nc2nc3ccccc3n21 (stereo unspecified) 0.0662%, O=C(Nc1c(-c2ccc(F)cc2)nc2ccccn12)c1cccc(F)c1 -1.07%, O=C(CCn1c(=O)c2sccc2n(Cc2ccc(F)cc2)c1=O)NCc1ccc2c(c1)OCO2 0.239%, COc1cc(OC)cc(-c2nc3nc(C)c(CCC(=O)Nc4ccccc4)c(C)n3n2)c1 -4.08%, Cc1ccccc1-c1nc2scc(CCNC(=O)C(=O)Nc3ccc(F)cc3F)n2n1 0.0996%, Cc1cccc2nc(-c3ccc(Cl)s3)c(Nc3ccc4c(c3)OCCO4)n12 -42.6%, O=C(Cn1c(=O)n(Cc2ccccc2)c(=O)c2sc3ccccc3c21)Nc1ccccc1F -6.8%, COc1ccc(-c2cc(-c3ccccc3)nc3c2COc2ccc(Cl)cc2-3)cc1 -0.778%, Cc1ccc(S(=O)(=O)c2nc(-c3cccs3)oc2N2CCCCC2)cc1 1.01%, Cc1cccc(NC(=O)Cn2cc(S(=O)(=O)Cc3ccccc3Cl)c3ccccc32)c1 7.43%, O=C(NC1CC(=O)N(c2ccc(F)cc2)C1)c1cccs1 (stereo unspecified) -2.97%, COc1ccc(Cl)cc1S(=O)(=O)N1CCC(c2ccncc2)CC1 12.3%, CC(C)CC(NS(=O)(=O)c1ccc2c(c1)oc(=O)n2C)C(=O)NCc1ccccc1Cl (stereo unspecified) -0.815%, CCc1ccccc1NC(=O)CSc1nnc(-c2ccccc2)c(-c2ccccc2)n1 13.9%, CCCc1nn2c(=O)cc(COC(=O)c3ccc(NC(=O)COc4ccc(F)cc4)cc3)nc2s1 -7.11%, CCOc1ccccc1CNC(=O)c1ccc2c(c1)nc1n2CCC(C)C1 (stereo unspecified) -0.912%, COc1ccc2c(c1)C=C(C(=O)NCc1cc(Br)ccc1OC)CO2 4.49%
